Reference: PubChem BioAssay (NCI)
This is part of a sample that, as a whole, favours compounds with a hit. Of some 83,000 tested, about 20% had one in any assay.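 Note: values are percent growth. 100 is the growth of untreated cells, values between 100 and 0 indicate rising inhibition; between -100 and 0 indicates cell death.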 Unmarked numbers belong to inactive results. Active and inactive are the calls of the source. Rule for the calls: active = growth percent below 10; inactive = the rest.

What was measured:
Test in all cases: NCI-60 one-dose screen, 48 h (100 = growth as untreated, 0 = no growth, -100 = all killed)
Conditions in all cases: 10 µM unless noted
T-47D breast = test system: T-47D breast
BT-549 breast = test system: BT-549 breast
MDA-MB-435 melanoma = test system: MDA-MB-435 melanoma
SW-620 colon = test system: SW-620 colon
MCF7 breast = test system: MCF7 breast
HCT-116 colon = test system: HCT-116 colon
KM12 colon = test system: KM12 colon
HCC-2998 colon = test system: HCC-2998 colon

SMILES | growth (T-47D breast) | growth (BT-549 breast) | growth (MDA-MB-435 melanoma) | growth (SW-620 colon) | growth (MCF7 breast) | growth (HCT-116 colon) | growth (KM12 colon) | growth (HCC-2998 colon)
CCCCSC1=C(Cl)CN(c2ccccc2)C1=O | 85% | 110% | 108% | 106% | 51.5% | 104% | 93.7% | –
O=[N+]([O-])c1ccc(NC(=S)NNC(=S)Nc2ccc(F)cc2)cc1 | 74.1% | 97.1% | 91% | 91.5% | 82% | 83.7% | 80.4% | 85.5%
CCC(=C(c1ccc(OCCN2CCCCCC2)cc1)c1ccc(OCCN2CCCCCC2)cc1)c1ccc(Cl)cc1 | 27.1% | 86.2% | -85.8% (active) | -49.2% (active) | -63.7% (active) | -88.9% (active) | 4.43% (active) | -86% (active)
CN1CCC[C@]2(C)[C@H]3CC[C@@H]4[C@@H]5[C@H]6OC[C@@]5(CCC6(C)C)CC[C@@]4(C)[C@]3(C)CC[C@H]2C1(C)C | 54.9% | 96.8% | 69.8% | 23.2% | 8.03% (active) | 15.4% | 79.1% | –
NC(=S)n1c(=O)n(-c2cccc(C(F)(F)F)c2)c(=O)c2cc(-c3ccc(F)cc3F)ccc21 | -12.9% (active) | -7.8% (active) | 2.32% (active) | 15% | 1.71% (active) | 3.05% (active) | 6.48% (active) | 20.1%
Cc1nc(/N=C(N)/N=C(\N)c2cccc(Br)c2)sc1C | 56.4% | 84.7% | 10.8% | 33% | 13.2% | 25.4% | 37.4% | –
Cc1ccc(NC(=O)/C=C/c2ccc(OCCCOc3ccc4c(C)cc(=O)oc4c3)cc2)cc1 | 70.3% | 98.7% | 77.1% | 83.5% | 73.4% | 78.9% | 84.8% | –
Cc1cc2nc3c4cc(C#N)ccc4n(CCN(C)C)c3nc2cc1C | 20.2% | -28.3% (active) | -27.4% (active) | -9.39% (active) | 2.34% (active) | -33.3% (active) | -3.36% (active) | -73% (active)
C#C[C@]1(O)CC[C@H]2[C@@H]3CC=C4c5sc(NCc6ccccc6)nc5CC[C@]4(C)[C@H]3CC[C@@]21C | 65.8% | 18.2% | 82.2% | 52.7% | 21.7% | 12.5% | 18.9% | 78.1%
O=C(CSc1nnc(-c2ccc(Cl)cc2)n1-c1ccccc1)Nc1ccc(Cl)cc1 | 30.9% | 70.2% | 42.3% | 58.6% | 53.3% | 1.07% (active) | 57.6% | 70.1%
CN1CCN(CCCCCC(=O)Nc2nc(-c3cccc(NS(=O)(=O)c4cccc5c(N(C)C)cccc45)c3)cs2)CC1 | 72.3% | 90.7% | 52.1% | 92.8% | 14.8% | 51.6% | 79.6% | 83.7%
COCCOc1ccc2ncc(C#Cc3cncc(C(=O)Nc4ccc(CN5CCN(C)CC5)c(C(F)(F)F)c4)c3)n2n1 | 59.6% | 0.139% (active) | 11.5% | -34% (active) | -59.8% (active) | -86.7% (active) | 0.84% (active) | –
CC1(C)CC[C@]2(C(=O)O)CC[C@]3(C)C(=CC[C@@H]4[C@@]5(C)CC[C@H](NOCCCN)C(C)(C)[C@@H]5CC[C@]43C)[C@@H]2C1 | 73.1% | 80% | 91.7% | 83.8% | 68.2% | 57.2% | 80.9% | –
O=C(CSc1nnc(-c2cccs2)n1-c1ccccc1)Nc1ccccc1F | 88.9% | 89.2% | 3.39% (active) | 69.3% | 58.9% | 83.7% | 61.5% | 91.6%
O=C1[C@H]2Cc3c([nH]c4ccccc34)[C@H](c3ccc(Cl)cc3)N2C(=O)CN1C1CCN(CC2CCCCC2)CC1 | 93% | 70.8% | 62.3% | 72.5% | 16.2% | 5.7% (active) | 62% | –
O=C(CN1CCN(c2cc(=O)[nH]c3ccc(F)cc23)CC1)N(c1ccccc1)c1ccccc1 | 97.4% | 104% | 102% | 104% | 96.7% | 98% | 107% | –

SMILES | growth (T-47D breast) | growth (BT-549 breast) | growth (MDA-MB-435 melanoma) | growth (SW-620 colon) | growth (MCF7 breast) | growth (HCT-116 colon) | growth (KM12 colon) | growth (HCC-2998 colon)
C=C1CCc2nc(SCC(=O)O)ccc2N1 | 98.5% | 114% | 101% | 106% | 99.5% | 98% | 102% | –
CCNC(=O)Oc1ccc(/C(=C(/C)c2ccc(Cl)cc2)c2ccc(OCCN3CCCCCC3)cc2)cc1 | 10.8% | 77.5% | 22.5% | -74.5% (active) | -37.8% (active) | -80% (active) | 12.7% | –
N#C/C(=C\c1cccc2c1OCO2)C(=O)Nc1sc2c(c1C#N)CCCC2 | 93.8% | 107% | 103% | 106% | 97.6% | 98.4% | 103% | 120%
COc1ccc(/C(=N\NC(N)=S)c2ccc(Cl)cc2)cc1OC | 18.1% | 14.2% | -35.1% (active) | 15.9% | 14.4% | 14.9% | 19.4% | 52.6%
Cc1cccc(N2CCN(C3=C(Cl)C(=O)c4ncccc4C3=O)CC2)c1 | -39.5% (active) | 97.9% | 11.8% | 11% | 5.92% (active) | -16.3% (active) | 92.2% | –
Oc1ccc(-c2nc3ccc(/C(=N\N=C\c4ccc(Cl)cc4)c4ccccc4)cc3[nH]2)cc1 | 79.9% | 94.3% | 84.4% | 88.5% | 53.1% | 82.6% | 74% | 91.9%
N#Cc1c(-c2cccs2)cc(-c2cnccn2)nc1SCC(=O)N/N=C/c1cccs1 | 50.1% | 42.5% | 51% | 43.2% | 32.1% | 0.402% (active) | 47.6% | –
Cc1ccc(-c2nc(SCC(=O)c3ccccc3)nc(Nc3ccc(S(N)(=O)=O)cc3)c2C#N)cc1 | 83.9% | 73.8% | 47% | 83.8% | 65.1% | 35.9% | 72.8% | –
C#CCOc1ccc(/C=N/Nc2nc(-c3ccc(OC)cc3)cs2)cc1 | 68.7% | 89.1% | 79.3% | 93.3% | 69.8% | 71.4% | 78.8% | –
O=C(/C=C/c1cccc(F)c1)c1cccc(OCCCOc2cccc(C(=O)/C=C/c3cccc(F)c3)c2)c1 | 69.8% | 72.1% | 99.8% | 14.3% | 10.2% | -80.3% (active) | 32.6% | 44.2%
CC(C)[C@H]1c2[nH]c3ccccc3c2C[C@H]2C(=O)N(CCCCCCC(=O)NO)CC(=O)N12 | 62.4% | 101% | 74.9% | 82.3% | 59.5% | 59.2% | 88.8% | 102%
CCc1nnc(NC(=O)c2cc(-c3ccc(Cl)cc3Cl)oc2C)s1 | 61.7% | 90.4% | 90.6% | 93.3% | 84.9% | 42.2% | 72.7% | 111%
NC1C2CCC1CN(c1cnc(C(=O)Nc3cc(F)cc4cccnc34)cn1)C2 (stereo unspecified) | 34.2% | 94.7% | 75.5% | 25% | 3.24% (active) | 15.8% | 77.1% | –
N#C/C(=C\c1ccc(-c2ccc(Cl)c(Cl)c2)o1)C(=O)Nc1ncc(Cc2ccc(Cl)cc2)s1 | 17.9% | 42.1% | 26.9% | 10.8% | 58.7% | 9.52% (active) | 19.6% | –
O=C(N/N=C\c1ccc(F)cc1)c1ccc2nc(-c3ccc(Br)cc3)[nH]c2c1 | 75.6% | 73.5% | 40.7% | 2.87% (active) | 9.41% (active) | -21% (active) | 16% | –
